FAS TE block = FAS thioesterase domain inhibitors, primary screen, biochemical, fluorescence intensity, uHTS; recombinant FAS-TE, OMFH fluorogenic substrate, fluorescence endpoint; inhibition, % at 15 µM; hit rate 0.67% among 360,000; AID 602261, 2012;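 active = compounds whose normalised, plate-corrected inhibition of enzyme fluorescence in the single-dose primary screen is 50% or more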;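 also: 0% = DMSO with enzyme and 100% = substrate without enzyme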
NR3A LBD binder = binders of NR3A ligand-binding domain, primary screen, biophysical, differential scanning fluorimetry, uHTS; Glutamate receptor ionotropic, NMDA 3A (GRIN3A) ligand-binding domain; NR3A LBD differential scanning fluorimetry, Tm shift; 0% = protein alone, 100% = glycine-bound protein; Tm shift relative to glycine control, % at 25 µM; hit rate 2.5% among 340,000; AID 1259313, 2017;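 active = melting temperature shift of at least 10% of the positive control shift, at one fixed dose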
MPTP inh = mitochondrial permeability transition pore inhibitors, primary screen, biochemical, isolated mouse mitochondria, absorbance. Ca2+ swelling absorbance, 30 min. inhibition, % at 10 µM. hit rate 1.4% among 360,000. AID 602449, 2012;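 active = inhibition of 50% or more, scaled per plate between neutral and stimulator controls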;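 also: 0% = DMSO wells given calcium and 100% = 1 mM EGTA wells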
Myeloid diff MLP = induction of myeloid progenitor differentiation, primary screen, cell-based, flow cytometry, MLPCN library | ER-HoxA9 myeloid progenitors, lysozyme-GFP differentiation | calls only at 10 µM | hit rate 1% among 360,000 | AID 624256, 2012;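 active = normalized GFP-positive differentiation at or above the plate's own cutoff, the solvent-only control mean plus 3 SD; inconclusive = no clear call, values can overlap the other calls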;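 also: cells exposed to compound for four days before flow analysis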
rCAG RNA binder = binders of r(CAG) RNA repeats, primary screen, biochemical, fluorescence | r(CAG) RNA repeat, TO-PRO-1 dye displacement fluorescence | inhibition, % at 3 µM | hit rate 1.3% among 370,000 | AID 651821, 2012;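 active = inhibition above the plate cutoff, the mean of all test compounds on that plate plus 3 SD, cut at about 35% in these data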;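 also: 0% = DMSO alone and 100% = 100 µM mitoxantrone as full dye displacement; higher means more dye released from RNA so lower well fluorescence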
An asterisk follows results filed as active; i = inactive; u = inconclusive; x = no result shown; + = active, no number. Compounds with a hit are over-represented: about 5.7% of the library has one in this group of screens.

SMILES	FAS TE block	NR3A LBD binder	MPTP inh	Myeloid diff MLP	rCAG RNA binder
CCN(CC)S(=O)(=O)c1ccc(NC(=O)COC(=O)c2ccc(Br)o2)cc1	4	-10	-1	i	1
O=C(Nc1cc(C(F)(F)F)ccc1Cl)C(NCc1ccccc1)c1ccccc1 (stereo not given)	33	18*	3	i	-2
CC1Cn2c(nnc2-c2cccc(Cl)c2)S1 (stereo not given)	-6	0	-2	i	4
Cn1c(SCC(=O)NNC(=O)c2ccccc2)nnc1C1CC1	-3	1	-2	x	2
O=C(CNC(=O)c1ccco1)N=Nc1c(O)[nH]c2ccc(Br)cc12	-6	-1	0	+	7
O=C(Nc1cccnc1)c1cc(-c2cc(Cl)ccc2O)n[nH]1	-2	32*	46	i	13
C=CCN1C(=O)c2ccc(C(=O)N3CCC(C(N)=O)CC3)cc2C1=O	-6	2	-2	i	1
Cc1ccc(CNC(=O)c2nnn(CC(=O)Nc3cc(C)cc(C)c3)c2N)cc1	-7	20*	1	i	-1
Cc1cc(C(=O)c2ccc(Cl)cc2)c(NC(=O)CCl)s1	22	12*	0	i	-4
Cc1noc(NS(=O)(=O)c2ccc(NC(=O)c3cc(F)c(F)c(F)c3F)cc2)c1C	-6	92*	0	i	18
CCCCn1c(N)c(N(CC(C)C)C(=O)CSc2ccccc2C)c(=O)[nH]c1=O	-2	0	0	i	3
O=C(O)CC1S/C(=N/N=C/C=C/c2ccccc2[N+](=O)[O-])NC1=O (stereo not given)	-4	1	1	i	4
CCOC(=O)Cc1csc(SCC(=O)NC2CCCC2)n1	-4	0	-1	i	0
CCC(=O)/C=C1/Sc2ccccc2N1CC	-7	-3	0	i	7
c1ccc(CN2CCN(c3ncnc4c3[nH]c3ccccc34)CC2)cc1	6	-6	15	i	2
CCOC(=O)c1[nH]c2ccc(Cl)cc2c1NC(=O)/C=C/c1ccc2c(c1)OCO2	-5	22*	1	i	0
COc1ccc(N2CCN(CCCNC(=O)CN3CCN(Cc4ccccc4C)C3=O)CC2)cc1	-4	-2	0	i	1
COc1ccc(CN2C(=NC(=O)C3CC3)SC3CS(=O)(=O)CC32)cc1OC (stereo not given)	-1	-1	0	+	0
CC(C)C[C@@]12C(=O)N(c3cccc(F)c3)C(=O)N1[C@H](c1ccc(F)cc1)[C@@H]1C(=O)N(C3CCCCC3)C(=O)[C@@H]12	82*	-10	-2	i	1
COc1cc(NC(=O)c2ccc(C)cc2)ccc1NC(=O)c1cc2ccccc2o1	-6	7	1	+	4
COCc1ccc(C(=O)N2CCCC(N(C)CCc3ccc(OC)c(OC)c3)C2)s1 (stereo not given)	-7	14*	0	i	-8
C=CCN1[C@@H](CC(C)C)COc2cc(N3CCSCC3)ccc2S1(=O)=O	x	x	x	x	4
Cc1cc(C)cc(OCC(=O)Nc2ccc3c(c2)C(=O)c2ccccc2C3=O)c1	6	14*	5	i	6
COc1cc(C=O)ccc1OCCOCCOc1c(C)cc(Cl)cc1Cl	29	0	-1	i	-3
O=C(Nc1cc(S(=O)(=O)N2CCOCC2)ccc1Cl)C(=O)c1c(-c2ccccc2)cc2ccccn12	76*	0	4	i	4
SMILES	FAS TE block	NR3A LBD binder	MPTP inh	Myeloid diff MLP	rCAG RNA binder
COc1ccc(/C=N/NC(=O)c2ccc(NC(=O)c3cccc([N+](=O)[O-])c3)cc2)c(OC)c1	2	18*	1	x	13
Cc1ccc(CNC(=O)COc2ccc(S(=O)(=O)N3CCOCC3)cc2)cc1	4	10*	-3	i	-1
CC1(C)CC(=O)C2=C(C1)NC(SCC(=O)Nc1ccccc1)=C(C#N)C21CCCCC1	29	12*	5	i	-1
COc1cccc(Nc2ncccc2C(=O)NCc2ccccc2)c1	6	-3	0	+	5
CCCCCCC(=O)NNC(=O)c1c(O)c2ccccc2n(CC)c1=O	-12	-1	2	i	0
CC(C)c1ccc(N(C)C(=O)Cc2c(C(=O)O)n(C)c3ccccc23)cc1	-1	3	0	+	11
O=C(CCCN1C(=O)/C(=C/c2cccs2)SC1=S)Nc1ccccn1	12	-6	-2	i	1
CN(CCCNC(=O)Cn1c(=O)c2cccn2c2ccccc21)Cc1ccccc1	-4	0	-1	i	-5
Nc1c(Cl)ncnc1N/N=C/c1cccc(O)c1	1	24*	1	i	2
COC(=O)[C@]12C[C@H](CC(=O)NCCCN3CCCC3=O)C(=O)N(Cc3ccc4c(c3)OCO4)C1=C[C@H](COCc1ccccc1)O[C@@H]2C	x	x	x	x	2
C=CCN1C(=O)/C(=C/C=C2/N(CC)c3ccc(S(=O)(=O)N(C)C)cc3N2CC)SC1=S	-140	-1	8	+	-18
CC(=O)Nc1cccc(/C(C)=N/NC(=O)c2ccc(Cl)cc2Cl)c1	0	0	0	i	-2
COc1cccc(N=CC=C2OC(C)(C)C(C)(C)O2)c1	-5	0	1	i	-6
O=C(/C=C/c1ccccc1)Nc1ccc(S(=O)(=O)N2CCOCC2)cc1	5	31*	1	i	11
OC(Cc1ccncc1)(c1ccccc1)c1ccccc1	-11	14*	-1	i	-3
Cn1c(NC(=O)/C=C/c2ccc(Cl)c(Cl)c2)cc(=O)n(C)c1=O	4	16*	3	i	2
Cc1cc(-c2n[nH]c(=S)n2N=Cc2c3ccccc3cc3ccccc23)n[nH]1	x	x	x	x	11
OCc1cn(-c2ccccc2)nc1-c1ccc(-c2nn(-c3ccccc3)cc2CO)cc1	7	24*	4	i	2
Cc1ccc(NC(=O)c2nc[nH]c2C(=O)NCCCCCCNC(=O)c2[nH]cnc2C(=O)Nc2ccc(C)cc2)cc1	3	20*	1	i	3
Cc1cc(C)nc(NC(=NCCc2c[nH]c3ccccc23)NC(=O)Nc2ccc(Cl)c(Cl)c2)n1	40	27*	2	i	5
Cc1ccccc1CN1CCCCC(NC(=O)C(C)(C)C)C1=O (stereo not given)	x	x	x	x	2
Cc1ccccc1N1CCN(C2=Nc3ccccc3Sc3ccccc32)CC1	x	x	x	x	6
Clc1ccc(OCc2nc(-c3ccccn3)no2)c(Br)c1	16	7	0	i	0
COC(=O)C1=C(C)NC(=S)NC1c1ccc(Br)cc1 (stereo not given)	x	x	x	x	3
CCCOP(=O)(OCCC)c1c([N+](=O)[O-])cc(C(F)(F)F)cc1[N+](=O)[O-]	-12	11*	3	i	-7
O=C(Cc1cccs1)Nc1ccc(-c2nnc(-c3ccco3)o2)cc1	-10	-2	3	i	1
C[C@@]12C(=O)Nc3ccc(F)cc3C(=O)N1[C@H]1c3cc(Br)ccc3OC[C@@H]1[C@@H]2c1ccccc1	89*	-9	0	i	9
COc1cc(O)c(C(=O)CC(=O)c2ccncc2)c(OC)c1	-4	0	-1	i	3
O=C(N/N=C/c1cccc(O)c1)c1cc(-c2ccccc2)nc2ccccc12	10	15*	0	i	13
